Screening data (PubChem)
DT40 TDP1 no CPT = qHTS for Inhibitors of human tyrosyl-DNA phosphodiesterase 1 (TDP1): qHTS in cells in absence of CPT. DT40 Tdp1-/- hTDP1 cells, no CPT, ATP luminescence, 48 h. Potency, µM (highest dose often 46.2 µM), actives largely listed as inhibitors. 420,000 tested, 15% active. AID 686978, 2013; further: nearly all actives have a fitted effect of over 55% in size
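Camptothecin absent (DMSO only). Human TDP1-complemented DT40 knockout cells, 400 cells/well, 37 °C for minimum 48 hr; ATP measured via CellTiter-Glo, 30 min dark incubation, luminescence.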
HepG2 viability = HepG2 cytotoxicity, counter-screen for TGF-b inhibitors; Potency, µM (titrated, usually from 46.1 µM), usual class: cytotoxic; AID 588856; HepG2 CAGA-GFP viability, ATP luminescence, 18 h; 410,000 tested, 0.76% active
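CellTiter-Glo luminescence gave cytotoxicity after 18 hours at 37 degrees C. The cells were HepG2 CAGA-GFP in 1% FBS DMEM, stimulated with 500 pg/mL TGF-beta after compound addition. %Activity was normalised to no-cell wells (complete cell-killing) and DMSO (no toxicity), and curves were fitted and classified.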
TDP1 block = inhibitors of human tyrosyl-DNA phosphodiesterase TDP1; 350,000 tested, 0.28% active; Q9NUW8; recombinant TDP1, AlphaScreen DNA substrate cleavage; Potency, µM (series often up to 130 µM), actives largely listed as inhibitors; further: nearly all actives have a fitted effect of over 40% in size
Target sequence (Q9NUW8 whole entry, looked up): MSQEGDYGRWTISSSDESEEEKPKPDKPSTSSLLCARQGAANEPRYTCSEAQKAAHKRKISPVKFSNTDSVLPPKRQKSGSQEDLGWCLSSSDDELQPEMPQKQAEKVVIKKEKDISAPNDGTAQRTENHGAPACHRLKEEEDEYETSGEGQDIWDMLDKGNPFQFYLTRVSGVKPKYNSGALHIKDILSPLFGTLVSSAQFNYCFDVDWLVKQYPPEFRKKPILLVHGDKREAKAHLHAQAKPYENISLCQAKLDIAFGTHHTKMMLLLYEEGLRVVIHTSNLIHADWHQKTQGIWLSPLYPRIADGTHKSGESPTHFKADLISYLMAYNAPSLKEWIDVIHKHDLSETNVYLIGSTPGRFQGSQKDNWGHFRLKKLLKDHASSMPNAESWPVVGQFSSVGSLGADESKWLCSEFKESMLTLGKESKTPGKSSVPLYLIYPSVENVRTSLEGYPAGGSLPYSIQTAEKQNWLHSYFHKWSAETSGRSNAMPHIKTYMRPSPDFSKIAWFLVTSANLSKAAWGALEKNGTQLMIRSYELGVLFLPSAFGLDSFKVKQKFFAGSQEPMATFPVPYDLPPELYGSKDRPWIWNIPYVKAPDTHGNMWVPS
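Enzyme-compound mixtures sat 15 min at room temperature, followed by a 5 min reaction with 15 nM final substrate and 10 min with AlphaScreen beads. Recombinant human Tdp1 was used at 1 nM final.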
DT40 TDP1 CPT = DT40-hTDP1 cell growth loss with CPT; Potency, µM (series often up to 46.2 µM), usual class: inhibitors; 420,000 tested, 12% active; chicken DT40 Tdp1-/-;hTDP1 cells + 20 nM CPT, ATP luminescence, 48 h; further: nearly all actives have a fitted effect of over 55% in size
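Chicken DT40 Tdp1-/- cells stably complemented with human TDP1 were seeded at 400 cells/well in medium containing 20 nM camptothecin, exposed to pin-transferred compounds, and grown at 37 °C for at least 48 hr. Viability was read as ATP luminescence.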
IL-1B inflam inh = inflammasome signaling inhibition, IL-1 beta readout. 360,000 tested, 4.7% active. THP-1 LPS/ATP IL-1B secretion, AlphaLISA, 16 h; active compounds read low. activity change, % at 57.5 µM; in the data active means activity change below about -50%; inconclusive means mostly about -30% to -49%
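THP-1 cells pretreated 1 hr with compounds (up to 57.5 uM final), then stimulated with LPS (250 ng/mL final) plus ATP (1.25 mM final); secreted IL-1B measured by AlphaLISA after 16 hr, decreased signal indicating inhibition.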
TGFb inhibitor = TGF-b pathway inhibition; AID 588855; Potency, µM (top dose mostly 46.1 µM), most hits filed as inhibitors; 410,000 tested, 1.2% active; HepG2 CAGA-GFP TGF-b/SMAD3 reporter, GFP fluorescence, 18 h; TGF-beta stimulated, 500 pg/mL final; further: nearly all actives have a fitted effect of over 65% in size
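Read-out: total well GFP (ex488/em500-530) summed from mean per-cell fluorescence. Cells: HEPG2 CAGA-GFP, 1% FBS DMEM, 18 h at 37 degrees C with 500 pg/mL final TGF-beta. Unstimulated wells served as the full-inhibition control; stimulated DMSO wells = 0%.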
Hits are given with their value; i = inactive; ? = inconclusive; nt = not tested or not shown; [ ] = another dose, or the depositor's remark. Hits are enriched below; roughly 18% of the tested compounds scored in any of these assays. Unless noted, the call rests on the fitted dose curve; in most records, active means well fitted curve in the direction sought with a large enough effect; inconclusive means small, poorly fitted or top-dose-only effect, or another doubt; inactive means no such curve, though single readings can be large; an effect the other way counts as inactive or inconclusive.

SMILES | DT40 TDP1 no CPT | HepG2 viability | TDP1 block | DT40 TDP1 CPT | IL-1B inflam inh | TGFb inhibitor
CCCCCCC(=O)Nc1ccc2nc3c(=O)n(C)c(=O)n(C)c3nc2c1C | i | i | i | i | nt | i
COc1ccc(-c2ccc(C(=O)NCc3ccc(N4CCN(C)CC4)cc3)c3occc23)c(C)c1 | 16µM | 11µM | nt | 16µM | ? | ?
O=C(CSc1nc(-c2ccc(F)cc2)[nH]c1-c1ccccc1)NCC1CCCO1 (stereo not drawn) | 16µM | i | i | 29µM | nt | ?
COc1ccccc1C1=CC(=O)C[C@H](c2ccc(Cl)cc2)C1 | ? | i | i | 15µM | -54 | ?
CC(C)NC(=O)N1CC[C@@]2(CCCN(C(=O)c3cnccn3)C2)C1 | i | nt | nt | i | nt | nt
COC(=O)C/C=C/[C@@H](C)[C@H](NC(=O)OCC(Cl)(Cl)Cl)c1ccc2ccccc2c1 | nt | nt | i | nt | nt | nt
CC(=O)Nc1cccc(-c2ccnc3c2CC(C)(C(=O)Nc2cccc(Oc4ccccc4)c2)O3)c1 (stereo not drawn) | 20.6µM | i | nt | 16.4µM | i | ?
C=CCn1c2ccccc2c2nnc(SCCN3CCOCC3)nc21 | ? | i | nt | i | -71 | i
CN(CCCC1CCCC1)C(=O)c1cc(COc2ccc(F)c(F)c2)on1 | i | i | nt | ? | i | ?
CCOC(=O)C1=C(C)OC(N)=C(C#N)C1c1cc(F)ccc1F (stereo not drawn) | ? | i | i | ? | -65.7 | ?
COc1cc(/C=C(\C#N)c2ccccn2)ccc1OCc1ccccc1Cl | ? | i | nt | 14.6µM | i | i
NC(=Nc1nc(-c2ccccn2)cc2ccccc12)c1ccccn1 | 0.0184µM | i | nt | 0.0146µM | i | i
CC(C)NCC(O)c1ccc(O)c(O)c1 (stereo not drawn) | i | i | i | ? | i | i
C/C(=N\Nc1ccc(C)c(Cl)c1)c1ccncc1 | ? | i | i | i | i | i
COCCOC(=O)c1c(C)n(C)c2ccc(OC(=O)c3ccccc3OC)cc12 | 16.4µM | i | nt | i | i | i
CCN(C(=O)c1cccc(NC(=O)c2ccccc2)c1)C1CCCCC1 | ? | i | i | 14.6µM | i | i
CCc1ccc(OCC(=O)NNC(=O)C2CCC2)cc1 | i | i | i[0.505 µM] | i | i | i
COc1ccc(S(=O)(=O)N2CCCCC2)cc1NC(=O)c1ccc([N+](=O)[O-])o1 | 20.6µM | i | i | 14.6µM | nt | i
COc1ccc(CCn2c(C)nc3c(c(=O)c4ccccc4n3C)c2=O)cc1 | 5.8µM | i | i | ? | i | ?
CCN(C(=O)c1ccc2c(Cl)c3c(nc2c1)CCC3)c1cccc(C)c1 | nt | nt | i | nt | nt | nt
CCCC(O)(CCC)C(=O)NN1CCCCC1 | ? | i | i | 23.1µM | i | i
CC(C#N)Sc1ccc(S(=O)(=O)N(C)C2CCCCC2)cn1 (stereo not drawn) | ? | i | i | ? | i | i
COc1ccc(S(=O)(=O)N2CCOCC2)cc1NC(=O)CCNC(=O)c1ccc([N+](=O)[O-])cc1 | 7.31µM | i | i | ? | i | i
C=CCN=C1NN=C(c2ccc3c(c2)OCCO3)CS1 | i | i | i | i | i | i
CC(C)(C)C1CCC(=O)N(CCC#N)CC1 (stereo not drawn) | i | i | nt | i | i | i
SMILES | DT40 TDP1 no CPT | HepG2 viability | TDP1 block | DT40 TDP1 CPT | IL-1B inflam inh | TGFb inhibitor
O=C(Nc1ccccc1)C1=C[C@H](c2ccc(C(F)(F)F)cc2)C[C@H](OCc2ccc(CO)cc2)O1 | ? | i | nt | ? | ? | 13µM
CCN1CCN(c2ccc(S(=O)(=O)N3CCOCC3)cc2NC(=O)C2CCC(C(C)(C)C)CC2)CC1 (stereo not drawn) | ? | 20µM | nt | ? | ? | ?
Cc1[nH]c(C)c(S(=O)(=O)NCc2ccc(Cl)cc2)c1C(=O)N1CCCC1 | i | i | i | i | i | i
NC(=O)CC(NC(=O)c1ccc(Cl)cc1)C(=O)NCCc1ccc(S(N)(=O)=O)cc1 (stereo not drawn) | i | i | i | i | i | i
O=C1CC2(CCCC2)CC(=O)N1CCCCNCC1COc2ccccc2O1 (stereo not drawn) | i | nt | i | i | nt | nt
CC1SCC(=O)N(CC(=O)Nc2ccc3c(c2)OCCO3)C1=O (stereo not drawn) | i | i | i | i | i | i
COc1ccccc1/C=C1/SC(=S)N(CCC(=O)Nc2cccnc2)C1=O | ? | i | i | ? | i | i
O=C(Nc1cccc(-c2cc3ccccc3oc2=O)c1)c1ccc(Br)o1 | ? | i | i | ? | i | ?
C=CC[C@]12CCc3ccccc3C1N(c1ccc(C(=O)OCC)cc1)C2=O (stereo partly drawn) | ? | i | i | ? | i | i
Cc1cc(OC(C)C(=O)N2CCN(c3ccccc3)CC2)c2c(C)c(C)c(=O)oc2c1 (stereo not drawn) | 29µM | i | i | ? | i | i
Cc1cccc(CNC(=O)c2oc3c(c2C)-c2nn(Cc4ccccc4Cl)cc2CC3)c1 | 20.6µM | i | i | ? | nt | ?
CCOC(=O)c1c(NC(=O)CC2Nc3ccccc3NC2=O)sc(C)c1C (stereo not drawn) | 18µM | i | i | 8.2µM | i | i
COc1ccc(C(CNC(=O)c2cccc(S(=O)(=O)N3CCOCC3)c2)N2CCCC2)cc1 (stereo not drawn) | i | i | i | i | i | i
COc1ccccc1CN(C)C(=O)c1cccc(S(=O)(=O)N2CCN(Cc3ccccc3)CC2)c1 | ? | i | i | ? | -54 | ?
Cn1c(NCc2cccc(Cl)c2)nc2ccccc21 | ? | i | i | ? | nt | nt
Cn1c(N)c(C(=O)COC(=O)c2ccccc2C(=O)c2ccc(Cl)cc2)c(=O)n(C)c1=O | 15µM | i | i | ? | ? | ?
CC(C)CC1C(=O)N(Cc2cn(Cc3ccco3)nn2)CCS(=O)(=O)N1Cc1ccc(-c2cccc(CO)c2)cc1 (stereo not drawn) | 16µM | i | nt | ? | i | i
CC(C)(C)OC(=O)N1CCc2onc(-c3ccccc3[N+](=O)[O-])c2C1=O | i | nt | nt | i | i | nt
CCN(CC)Cc1c(O)ccc2c1O/C(=C\C=C\c1ccccc1)C2=O | 18µM | i | nt | ? | i | i
C#CCCCO/N=C1/C[C@@H](O)[C@@H](O)[C@@H]2[C@@H]3C(=O)N(Cc4ccc5c(c4)OCO5)C(=O)[C@H]3CC[C@H]12 | nt | nt | i[21 µM] | nt | nt | nt
